Source: PubChem (Sanford-Burnham Center for Chemical Genomics)
Hits are enriched below; roughly 4% of the tested compounds scored in any of these assays.
TIM10 inh = TIM10 yeast growth inhibition; AID 463195; inhibition, % at 10 µM; S. cerevisiae TIM10 strain growth, BacTiter-Glo luminescence, 24 h; hit rate 1.4% among 330,000;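 active = inhibition of 40% or more at the single tested concentration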;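 also: wild-type TIM10 isogenic control strain grown at permissive 25 °C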
tim23-1 inh = tim23-1 yeast growth inhibition. S. cerevisiae tim23-1 growth, BacTiter-Glo luminescence, 24 h. inhibition, % at 20 µM. hit rate 1.3% among 330,000;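 active = growth inhibition of the mutant yeast at or above 50%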;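 also: temperature-sensitive mutant grown at 25 °C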
NLRP3 yeast inh = NALP3 inhibition in yeast | Yeast reconstituted NLRP3/ASC/caspase-1, beta-gal luminescence, 24 h | inhibition, % at 10 µM | hit rate 0.39% among 330,000 | AID 2825;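 active = inhibition of 50% or more; inactive = inhibition below 50%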
NALP1 yeast inh = NALP1 inhibition; S. cerevisiae NALP1/ASC/caspase-1 growth, X-gal OD620, 72 h; inhibition, % at 10 µM; hit rate 0.61% among 280,000; AID 2071; in the data active = inhibition mostly above about 24%, no sharp cut-off; inactive = mostly below about 32%
tim10-1 inh = tim10-1 yeast growth inhibition; AID 463190; S. cerevisiae tim10-1 ts strain growth, BacTiter-Glo, 24 h; hit rate 2.2% among 330,000; inhibition, % at 20 µM;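 active = inhibition of at least 40%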;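 also: mutant grown at 25 °C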
tim10-1 conf = confirmation of tim10-1 mutant yeast growth inhibitors; shares compounds with tim10-1 inh; S. cerevisiae tim10-1 ts strain growth, BacTiter-Glo, 24 h; inhibition, % at 20 µM; hit rate 56% among 7,400;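 active = inhibition of yeast growth at or above a set limit in either of two repeat tests at 20 µM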;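 also: tim10-1 mutant grown at permissive 25 °C to find synthetic lethal compounds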
tim10 confirm = confirmation of TIM10 yeast growth inhibitors; shares compounds with TIM10 inh; S. cerevisiae tim10 strain growth, BacTiter-Glo luminescence, 24 h; inhibition, % at 10 µM; hit rate 63% among 4,600; AID 463215;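 active = inhibition of yeast growth at or above a set limit in either of two replicates at 10 µM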; also: this counterscreen used the strain with wild-type TIM10
tim23-1 confirm = tim23-1 yeast growth inhibition, confirmed; shares compounds with tim23-1 inh; S. cerevisiae tim23-1 growth, BacTiter-Glo luminescence, 24 h; inhibition, % at 20 µM; hit rate 83% among 4,400; AID 463218;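 active = inhibition above about 39% in either of two replicate wells at 20 µM, limit read from the data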;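 also: temperature-sensitive tim23-1 mutant grown at 25 °C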
Numbers stand for hits; – = inactive; · = not tested or not shown.

SMILES	TIM10 inh	tim23-1 inh	NLRP3 yeast inh	NALP1 yeast inh	tim10-1 inh	tim10-1 conf	tim10 confirm	tim23-1 confirm
CC(=O)Nc1ccc(N=Cc2c(O)c(C(=O)Nc3ccccc3)cc3ccccc23)cc1	63	64	–	–	49	–	–	–
CC1(NC(=O)C2CCCCC2)CCS(=O)(=O)C1 (centres undefined)	–	–	–	–	–	·	·	·
CCOc1ccc(C(C(=O)NC2CCCCC2)N(CCOC)C(=O)c2snc(C(N)=O)c2N)cc1 (centres undefined)	–	–	–	–	–	·	·	·
COc1ccc(C(C)(C)C)cc1NC(=O)CCc1c(C)noc1C	–	–	–	·	–	·	·	·
COc1ccccc1C/C(N)=N/OC(=O)c1cccs1	59	77	–	–	64	53	61	64
Cc1ccc(NC(=S)NNC(=O)c2ccc(N3CCOCC3)c([N+](=O)[O-])c2)cc1Cl	–	–	–	–	–	·	·	·
CN1Cc2c(N3CCOCC3)nc3sc(C(=O)c4ccc(Br)cc4)c(N)c3c2CC1(C)C	–	58	–	–	58	–	·	53
O=C(COC(=O)CNC(=O)C1CCCCC1)Nc1ccc(Cl)cn1	–	–	–	·	–	·	·	·
COc1cccc(NC(=O)c2cc3ccccc3o/c2=N\O)c1	–	–	–	–	–	·	·	·
COc1ccc([C@H]2Oc3cc(O)cc(O)c3C(=O)C2[C@@H]2C(=O)c3c(O)cc(O)cc3O[C@@H]2c2ccc(OC)cc2)cc1 (some centres undefined)	–	60.5	–	–	48.6	46.5	·	48.9
COc1ccc(C(=O)Nc2cc(C(F)(F)F)ccc2-n2cncn2)cc1	–	–	–	–	–	·	·	·
O=Nc1c(-c2ccccc2)cc2ccccn12	49	66	–	38	50	43	29	63
Cc1[nH][nH]c(=O)c1C(c1ccc(-c2ccc(C(=O)O)cc2)o1)c1c(C)[nH][nH]c1=O	·	·	·	–	·	·	·	·
CC(=O)c1ccc(N2CCN(C(=O)c3ccc(C(=O)c4ccccc4)cc3)CC2)cc1	–	–	–	·	–	·	·	·
O=c1cc(-c2ccccc2F)nc(-c2ccccc2F)o1	–	–	–	·	–	·	·	·
CCNc1ccc2noc3c2c1C(=O)c1ccccc1-3	–	60	–	–	56	44	·	49
COc1ccc(OC)c(C(c2nnnn2C2CCCC2)N2CCc3ccccc3C2)c1 (centres undefined)	–	52.3	–	–	42.0	38.5	·	42.1
C(=N\Nc1nc2ccccc2[nH]1)/c1ccccn1	·	·	·	–	·	·	·	·
COc1ccccc1OCCC(=O)NNC(=O)c1ccccc1F	–	–	–	·	–	·	·	·
Cc1cc(NC(=S)Nc2ccc(C)c(Cl)c2)n[nH]1	–	51	–	–	46	–	·	39
O=C(COC(=O)Cc1ccccc1F)NNC(=O)c1ccc([N+](=O)[O-])cc1	–	–	–	·	–	·	·	·
CN1/C(=C\C(=O)Nc2ccc(Cl)cc2)C(C)(C)c2ccccc21	59	68	–	–	52	62	54	78
CCN(CC)CC(=O)Nc1sc(C)cc1C(=O)c1ccccc1	–	–	–	–	–	·	·	·
COc1ccc(CC2(C)OC(c3ccc([N+](=O)[O-])cc3)=NN2C(C)=O)cc1 (centres undefined)	–	–	–	–	–	·	·	·
O=C(NNC(=S)NC1CCCCC1)c1ccccc1Br	–	–	–	–	–	·	·	·
SMILES	TIM10 inh	tim23-1 inh	NLRP3 yeast inh	NALP1 yeast inh	tim10-1 inh	tim10-1 conf	tim10 confirm	tim23-1 confirm
Cc1ccc(OCCCC(=O)ON=C(N)c2ccccc2C)cc1	41	62	–	·	60	64	50	61
O=C(c1ccccc1)C(O)C(c1ccccc1)N1CCOCC1 (centres undefined)	–	–	–	–	–	·	·	·
C/C(=N\NC(=O)c1ccccc1)c1ccccc1F	–	–	–	–	–	·	·	·
Cc1oc2c(c1C(=O)NCc1cccnc1)C(=O)c1ccccc1C2=O	94.4	82.8	–	–	83.2	82.2	94.6	71.5
O=C1Nc2ccccc2/C1=C/c1cnc(-c2ccccc2)[nH]1	–	–	–	–	–	·	·	·
COc1cccc(NC(=O)C2CC(=O)n3cnnc3S2)c1 (centres undefined)	41	61	–	–	43	33	–	59
COc1ccc(-c2onc(C)c2-c2cnn(-c3ccccc3)c2)c(O)c1C	–	–	–	–	–	·	·	·
COc1cc(Nc2ccccn2)cc(C(=O)Nc2cccc(C(F)(F)F)c2)c1	–	51	–	·	49	36	·	65
